ELG1 DNA repair = blocks ELG1-dependent DNA repair in HEK293T cells; HEK293T ELG1-luciferase reporter, luminescence, 16 h; DNA damage induced by 5-fluorouridine; Potency, µM (doses to about 46.1 µM), inactives show at the top dose activity change, negative = inhibition, actives largely listed as inhibitors; 330,000 compounds, 2.3% hits; AID 504467; further: on the % scale 0 is the no-effect control and ±100 the full control effect; nearly all actives have a fitted effect of over 55% in size
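Overnight (16 hr) co-exposure of 2,000 cells/well to 5-fluorouridine and compound at 37 °C preceded detection. Luciferase was quantified via ONE-Glo luminescence; loss of signal denotes inhibition.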
RORg inh = blocks mouse ROR gamma transcriptional activity; 310,000 compounds, 5.4% hits; Drosophila S2 Gal4-RORgamma UAS-luciferase reporter, 20 h; Potency, µM (highest dose often 53.6 µM), without a hit: top-dose activity change, negative = inhibition, most hits filed as inhibitors; AID 2551; further: on the % scale 0 is the no-effect control and ±100 the full control effect; nearly all actives have a fitted effect of over 60% in size
Target sequence (P51450 whole entry, looked up, the tested form may be a part): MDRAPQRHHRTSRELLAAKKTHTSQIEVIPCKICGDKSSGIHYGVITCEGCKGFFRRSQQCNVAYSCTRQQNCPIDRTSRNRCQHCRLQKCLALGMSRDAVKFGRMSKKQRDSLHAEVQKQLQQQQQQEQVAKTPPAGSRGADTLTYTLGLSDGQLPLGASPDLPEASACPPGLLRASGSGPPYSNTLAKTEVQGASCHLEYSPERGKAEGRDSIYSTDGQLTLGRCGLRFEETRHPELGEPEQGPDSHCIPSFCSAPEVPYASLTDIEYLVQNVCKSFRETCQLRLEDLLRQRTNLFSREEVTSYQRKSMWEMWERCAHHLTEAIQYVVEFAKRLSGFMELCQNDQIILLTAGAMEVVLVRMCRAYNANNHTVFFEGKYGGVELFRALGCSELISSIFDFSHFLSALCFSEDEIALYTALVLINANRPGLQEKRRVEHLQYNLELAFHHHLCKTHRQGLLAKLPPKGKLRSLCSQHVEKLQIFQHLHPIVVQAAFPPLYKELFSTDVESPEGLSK
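A Gal4/UAS one-hybrid system in insect cells: metallothionein-promoter Gal4–ROR gamma fusion plus Photinus luciferase reporter. Copper sulfate 700 uM final, 20 hr ambient incubation, luminescent detection after 10 min with reagent.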
SW480 rerep = DNA re-replication induction in SW480 cells | Potency, µM (series often up to 46.1 µM), for inactives: at the top dose re-replication activation, usual class: activators | 340,000 compounds, 1.8% hits | SW480 DNA re-replication, Hoechst DNA content imaging, 48 h; further: % of control where 0% means no effect; nearly all actives have a fitted effect of over 55% in size
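Image-based DNA-content assay: after two days of treatment, nuclei were labelled with the DNA dye Hoechst and imaged, and hits were compounds raising the count of nuclei showing high fluorescence intensity.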
VP16 counter = inhibits Gal4-VP16 luciferase reporter, ROR gamma counter-screen | Drosophila S2 Gal4-VP16 UAS-luciferase, luminescence, 20 h | Potency, µM (top dose mostly 53.6 µM), for the others: at the highest dose activity, negative = inhibition, most hits filed as inhibitors | 310,000 compounds, 3.5% hits;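 further: Gal4-VP16 expression switched on by copper sulfate through the metallothionein promoter; on the % scale 0 is the no-effect control and ±100 the full control effect; nearly all actives have a fitted effect of over 50% in size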
MCF10A rerep = DNA re-replication induction in MCF 10a cells | MCF 10A DNA re-replication, Hoechst nuclear intensity, 48 h | Potency, µM (highest dose often 46.1 µM), without a hit: at the highest dose activity, positive = re-replication, usual class: activators | 350,000 compounds, 2.9% hits | AID 624296; further: % of control where 0% means no effect; nearly all actives have a fitted effect of over 50% in size
An asterisk follows results filed as active; ? = inconclusive; · = not tested or not shown; [ ] = remark or other dose. Most compounds without a hit are left out; they make up all but 10% or so of the library. The call rests on the fitted dose curve; in most records, active means well fitted curve in the direction sought with a large enough effect; inconclusive means small, poorly fitted or top-dose-only effect, or another doubt; inactive means no such curve, though single readings can be large; an effect the other way counts as inactive or inconclusive. Potency means the concentration at half of the fitted maximal effect.

SMILES	ELG1 DNA repair	RORg inh	SW480 rerep	VP16 counter	MCF10A rerep
O=C(CSCc1ccccc1Cl)NN1C(=O)c2ccccc2C1=O	?	18.9%	-1.0%	-4.5%	-1.3%
Cc1cc(NC(=O)CCSc2nc(-c3ccco3)cc(C(F)(F)F)n2)no1	-3.8%	-7.8%	-31.0%	?	-10.9%
O=c1c2c(-c3ccccc3)csc2nc2c3ccccc3c(NCCN3CCOCC3)nn12	7.5%	1.58µM*	?	3.16µM*	9.2µM*
Cn1c(=O)c(C(=O)CN2CCCCCC2)c(N)n(Cc2ccccc2)c1=O	-11.9%	2.3%	0.5%	0.4%	?
Fc1ccc(-c2c[nH]c(=S)n2Cc2ccccc2)cc1	-17.5%	0.631µM*	-21.4%	1.41µM*	?
COC(=O)c1ccccc1NC(=O)CSc1nnnn1-c1ccc(C)cc1C	?	-4.8%	?	7.4%	12.6µM*
COc1ccc(C)cc1NC(=O)C(Sc1nnnn1C)c1ccccc1 (configuration not stated)	-2.0%	0.1%	-11.4%	-23.3%	-19.2%
COc1ccccc1N(CC(=O)Nc1cc(S(=O)(=O)N(C)C)ccc1C)S(=O)(=O)c1cccs1	23.1µM*	·	-1.5%	·	3.4%
Fc1ccccc1CNC(=S)Nc1cccc(C(F)(F)F)c1	-12.6%	7.08µM*	8.3%	7.08µM*	?
O=C(COc1ccc(Cc2ccccc2)cc1)c1ccc(F)cc1	?	?	·	-13.7%	?
O=C(CSc1nnnn1-c1ccccc1)NC(=O)NCc1ccco1	4.2%	33.6%	-11.8%	-3.8%	12.0%
COCCCNC(=O)c1ccc(Cn2c(=O)c3ccccc3n(Cc3ccccc3C)c2=O)cc1	?	11.2%	14.8%	21.9%	119.2%
CC(=O)c1ccc(N2CCN(C(=S)Nc3cccc(F)c3)CC2)cc1	-8.9%	14.1µM*	-2.2%	-14.9%	1.1%
Cc1ccc(C(=O)O)cc1NC(=S)NC(=O)c1ccc(-c2ccccc2)cc1	?	-17.2%	-16.1%	-10.6%	-12.8%
Cc1ccc(NC(=O)CSc2ccc(-c3ccccn3)nn2)c(C)c1	20.6µM*	-11.4%	-10.8%	-12.8%	?
Cc1cc2cc(CNC(=O)NC3CCCCC3)ccc2[nH]1	?	?	3.8%	-3.9%	?
Fc1ccc(Br)cc1C1C=C(c2ccc(Br)cc2)Nc2ncnn21 (configuration not stated)	?	6.31µM*	-7.1%	?	-5.3%
Cn1c(-c2csc(-c3ccccc3)n2)n[nH]c1=S	20.2%	6.7%	0.5%	-5.1%	2.2%
O=C(CNC(=O)c1ccc(Br)o1)NCc1ccc(F)cc1	7.1%	2.7%	27.9%	-2.3%	?
S=c1[nH]nc(-c2ccc(Br)cc2)n1Cc1ccccc1	-5.5%	2.24µM*	-11.6%	5.62µM*	-0.9%
COc1cccc(NC(=O)COC(=O)/C=C/c2c(C)nn(-c3ccccc3)c2C)c1	?	·	-7.5%	·	-0.2%
COc1ccc(CN2CCN(Cc3ccc4cc(F)ccc4n3)CC2CCO)c(C)c1C (configuration not stated)	?	-1.4%	1.8%	4.2%	11.9%
O=C(CSc1nc2ccccc2c(=O)n1CCC(=O)N1CCCCC1)NCc1ccccc1	14.6µM*	?	-1.5%	-5.2%	17.6%
COc1cccc(/C=N/NC(=O)c2ccc(OCc3cccc(Br)c3)cc2)c1	-11.3%	14.1µM*	-1.8%	-0.6%	-1.7%
Nc1nc(-c2ccccn2)nc(N)c1Cc1ccccc1F	?	6.31µM*	8.1%	1.0%	?
SMILES	ELG1 DNA repair	RORg inh	SW480 rerep	VP16 counter	MCF10A rerep
O=C(CCl)Nc1nc(-c2ccco2)c(-c2ccco2)s1	-8.2%	?	-3.9%	?	?
O=C(CNc1ccc(Br)cc1)c1ccc(O)cc1	?	-2.4%	18.2%	?	?
Cc1ccc(NC(=S)NNC(=O)c2c([N+](=O)[O-])c(C)nn2C)cc1	-5.6%	12.6µM*	6.7%	-19.4%	-3.0%
CCCCc1ccc(NC(=S)NCc2ccccc2OC)cc1	?	2µM*	-4.9%	-29.9%[10 µM]	5.1%
COc1ccccc1N1CCN(C(=O)CCC(=O)O)CC1	2.4%	5.3%	-1.6%	-13.2%	-2.5%
COc1cc(/C=N\NC(=O)CC(=O)NCCc2ccccc2)ccc1O	-6.7%	0.8%	?	-24.8%	-7.3%
COc1ccc(C(=O)/C=C/c2ccc(O)cc2)cc1	9.5%	0.316µM*	16.0%	2µM*	16.0%
C[C@H](NC(=O)c1ccc(C(C)(C)C)cc1)C(=O)N1CCN(C/C=C/c2ccccc2)CC1	?	·	-6.8%	·	?
O=C(/C=C/c1ccc(Cl)cc1Cl)Nc1cccc(S(=O)(=O)NC2=NCCC2)c1	?	7.08µM*	-47.9%	8.91µM*	-24.5%
Cc1ccc(N(C(=O)C(F)(F)F)C(C(=O)NC2CCCCC2)c2cccs2)cc1C (configuration not stated)	-6.6%	-2.8%	-6.7%	-0.2%	-5.1%
COc1cc(C2c3cc4c(cc3OC(Nc3ccc(C(=O)O)cc3)C2C)OCO4)cc(OC)c1OC (configuration not stated)	·	·	0.651µM*	·	1.3µM*
O=C(COC(=O)c1cccc2c1C(=O)c1ccccc1C2=O)NC1CCCCC1	?	?	-5.8%	-10.8%	84.8%
O=C(Nc1cccc2ccccc12)c1ccc([N+](=O)[O-])o1	?	?	?	12.6µM*	5.8µM*
Cc1onc(-c2ccccc2Cl)c1C(=O)N1CCC(C)CC1	-3.7%	-17.5%	2.6%	0.7%	5.3%
CC(=O)Cc1nsc(NC(=O)c2ccc(-c3cc(C(F)(F)F)ccc3Cl)o2)n1	-17.3%	-1.3%	?	12.3%	3.26µM*
COc1ccccc1C(=O)NC(=S)Nc1ccc(N2CCCC2)cc1	?	?	1.2%	-14.7%	18.4%
O=C(NCC(=O)N1CCCCCC1)c1ccc(Br)cc1	?	·	-1.5%	·	6.9%
COc1ccccc1NC(=O)CSC1CC(=O)N(c2ccc3c(c2)OCO3)C1=O (configuration not stated)	-0.1%	5.62µM*	-1.1%	5.01µM*	-1.1%
CCNC(=S)N/N=C/c1cc(Br)cc(Br)c1OC	-9.2%	1.12µM*	?	2.51µM*	-4.7%
COc1cc(-n2c(N)c(C(=O)NCc3ccco3)c3nc4ccccc4nc32)cc(OC)c1OC	-8.4%	?	11.6µM*	12.0%	9.2µM*
O=C(c1ccccc1)N1CCN(c2ncnc3c2cnn3-c2ccccc2)CC1	-4.5%	?	-0.7%	0.3%	-6.2%
CCOC(=O)Cc1csc(SCC(=O)NC2CCCC2)n1	-6.0%	·	-4.8%	·	0.4%
Cc1cc(C)cc(N(CC(=O)NCc2ccco2)S(=O)(=O)c2ccccc2)c1	16.0%	-0.9%	-1.0%	15.9%	2.1%

Compound activity (PubChem)
